RORgamma inh = qHTS for inhibitors of ROR gamma transcriptional activity; Nuclear receptor ROR-gamma (Mus musculus), P51450; Drosophila S2 Gal4-RORgamma UAS-luciferase reporter, 20 h; Potency, µM (titrated, usually from 53.6 µM), inactives show top-dose activity change, negative = inhibition, actives largely listed as inhibitors; 310,000 compounds, 5.4% hits; further: on the % scale 0 is the no-effect control and ±100 the full control effect; nearly all actives have a fitted effect of over 60% in size
Target sequence (P51450 whole entry, looked up, the tested form may be a part): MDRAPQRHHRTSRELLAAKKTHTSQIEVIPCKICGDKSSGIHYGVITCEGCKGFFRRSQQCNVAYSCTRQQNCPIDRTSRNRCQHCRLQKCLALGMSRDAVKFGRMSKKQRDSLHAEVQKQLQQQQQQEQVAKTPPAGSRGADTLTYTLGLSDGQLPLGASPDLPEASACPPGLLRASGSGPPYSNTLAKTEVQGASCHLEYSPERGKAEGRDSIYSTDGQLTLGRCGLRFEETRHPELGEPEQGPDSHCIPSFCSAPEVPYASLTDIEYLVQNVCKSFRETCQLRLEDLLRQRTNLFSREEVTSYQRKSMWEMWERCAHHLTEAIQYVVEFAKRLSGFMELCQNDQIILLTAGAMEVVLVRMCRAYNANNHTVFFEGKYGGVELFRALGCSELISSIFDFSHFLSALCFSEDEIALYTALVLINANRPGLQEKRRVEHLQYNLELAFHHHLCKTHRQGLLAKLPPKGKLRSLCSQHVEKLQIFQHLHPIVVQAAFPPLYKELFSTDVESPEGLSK
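Read-out: Photinus luciferase luminescence; inhibitors lower reporter signal. Insect Schneider cells with Gal4-ROR gamma fusion under metallothionein promoter, UAS reporter; 700 uM final copper sulfate induction, 20 hr, ambient temperature.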
MCF10A rereplic = A quantitative high throughput screen for small molecules that induce DNA re-replication in MCF 10a normal breast cells. AID 624296, 2012. MCF 10A DNA re-replication, Hoechst nuclear intensity, 48 h. Potency, µM (highest dose often 46.1 µM), without a hit: top-dose activity, positive = re-replication, most hits filed as activators. 350,000 compounds, 2.9% hits; further: % of control where 0% means no effect; nearly all actives have a fitted effect of over 50% in size
VP16 counter = VP16 counterscreen qHTS for inhibitors of ROR gamma transcriptional activity. Potency, µM (top dose mostly 53.6 µM), inactives show at the top dose activity, negative = inhibition, usual class: inhibitors. 310,000 compounds, 3.5% hits. AID 2546, 2010. Drosophila S2 Gal4-VP16 UAS-luciferase, luminescence, 20 h;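 further: Gal4-VP16 expression switched on by copper sulfate through the metallothionein promoter; on the % scale 0 is the no-effect control and ±100 the full control effect; nearly all actives have a fitted effect of over 50% in size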
ELG1 DNA repair = qHTS screen for small molecules that inhibit ELG1-dependent DNA repair in human embryonic kidney (HEK293T) cells expressing luciferase-tagged ELG1; 330,000 compounds, 2.3% hits; Potency, µM (series often up to 46.1 µM), for inactives: top-dose activity change, negative = inhibition, hits mostly inhibitors; AID 504467, 2011; HEK293T ELG1-luciferase reporter, luminescence, 16 h; DNA damage induced by 5-fluorouridine; further: on the % scale 0 is the no-effect control and ±100 the full control effect; nearly all actives have a fitted effect of over 55% in size
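Quantitative HTS, concentration-response format. 2,000 cells/well co-treated with 5-fluorouridine and compound, 16 hr in 5% CO2 at 37 °C; ONE-Glo luminescence read after 30 min.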
SW480 rereplic = A quantitative high throughput screen for small molecules that induce DNA re-replication in SW480 colon adenocarcinoma cells | SW480 DNA re-replication, Hoechst DNA content imaging, 48 h | Potency, µM (doses to about 46.1 µM), inactives show at the top dose re-replication activation, usual class: activators | 340,000 compounds, 1.8% hits; further: % of control where 0% means no effect; nearly all actives have a fitted effect of over 55% in size
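Treated cells incubate 48 hr (37 C, 5% CO2), are stained 40 min with Hoechst, and nuclear fluorescence is enumerated; a rise in nuclei with high DNA signal marks re-replication.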
Starred values were filed as active, the others as inactive; [ ] = another dose, or the depositor's remark. Hits are enriched below; roughly 10% of the tested compounds scored in any of these assays. The call rests on the fitted dose curve; in most records, active means well fitted curve in the direction sought with a large enough effect; inconclusive means small, poorly fitted or top-dose-only effect, or another doubt; inactive means no such curve, though single readings can be large; an effect the other way counts as inactive or inconclusive. Potency means the concentration at half of the fitted maximal effect.

How did CC(C)(C)c1ccc(C(=O)NNc2cc(N3CCCCC3)nc(N3CCCCC3)n2)cc1 do in these assays?
RORgamma inh: -93%; MCF10A rereplic: 7%; VP16 counter: -9%; ELG1 DNA repair: -3%; SW480 rereplic: 4%

How did COc1ccc(-c2cc(C(=O)Oc3ccc([N+](=O)[O-])cc3)c3ccccc3n2)cc1 do in these assays?
RORgamma inh: inconclusive; MCF10A rereplic: 18µM*; VP16 counter: inconclusive; ELG1 DNA repair: inconclusive; SW480 rereplic: inconclusive

Results for CCc1ccccc1NC(=O)CN1CCN(CC(=O)Nc2ccc3c(c2)OC2(CCCCC2)O3)CC1 ?
MCF10A rereplic: 6.5µM*; SW480 rereplic: 8.2µM*

How did CCOC(=O)c1c(C)[nH]c(C)c1C(=O)COC(=O)c1sccc1C do in these assays?
MCF10A rereplic: -2%; ELG1 DNA repair: -25%; SW480 rereplic: -4%

What do the screens show for `Cc1cc(C)nc(S/C=C/C(=O)c2ccccc2F)n1`?
RORgamma inh: 7.9µM*; MCF10A rereplic: 2.6µM*; VP16 counter: 10µM*; ELG1 DNA repair: inconclusive; SW480 rereplic: -4%

How did CCn1c(=O)c(=O)[nH]c2cc(C(=O)NC(C)c3ccc(S(N)(=O)=O)cc3)ccc21 (stereo not given) do in these assays?
RORgamma inh: 12%; MCF10A rereplic: 1%; VP16 counter: 4%; ELG1 DNA repair: 17%; SW480 rereplic: -8%

How did c1ccc(OCCSc2nnc3sc4ccccc4n23)cc1 do in these assays?
RORgamma inh: 11µM*; MCF10A rereplic: -4%; VP16 counter: 11µM*; ELG1 DNA repair: inconclusive; SW480 rereplic: 0%

How did CCN(CCNC(=O)CS(=O)(=O)Cc1nc(-c2cccc(OC)c2)oc1C)c1ccccc1 do in these assays?
RORgamma inh: 18%; MCF10A rereplic: inconclusive; VP16 counter: -13%; ELG1 DNA repair: 18µM*; SW480 rereplic: 7%

Results for COc1ccc(CN(CCC(c2ccc(F)cc2)C2CCOC(C)(C)C2)C(=O)c2ccco2)cc1 (stereo not given) ?
RORgamma inh: 25%; MCF10A rereplic: 23µM*; VP16 counter: -5%; ELG1 DNA repair: 10µM*; SW480 rereplic: 5%

What do the screens show for `Cc1cccc(Cn2c(O)c(N=NC(=S)Nc3ccccc3F)c3ccccc32)c1`?
RORgamma inh: 3.2µM*; MCF10A rereplic: -6%; VP16 counter: 5µM*; ELG1 DNA repair: 3.7µM*; SW480 rereplic: -96%

What do the screens show for `COc1ccccc1C(NC(C)=O)c1cc(Cl)c2cccnc2c1O` (stereo not given)?
RORgamma inh: 2.2µM*; MCF10A rereplic: inconclusive; VP16 counter: 2.8µM*; ELG1 DNA repair: inconclusive; SW480 rereplic: 0.58µM*

Results for CCCCC(=O)Nc1cccc(NC(=O)c2ccc(Br)cc2)c1 ?
RORgamma inh: 20%; MCF10A rereplic: -4%; VP16 counter: 8%; ELG1 DNA repair: -5%; SW480 rereplic: -6%

What do the screens show for `COc1ccc(C(=O)Nc2cc(C(=O)c3ccccc3)c(C)oc2=O)cc1`?
RORgamma inh: -104%; MCF10A rereplic: inconclusive; VP16 counter: 10µM*; ELG1 DNA repair: 29%; SW480 rereplic: inconclusive

How did NCCNc1ccc(C(=O)N2c3ccccc3Sc3ccccc32)cc1[N+](=O)[O-] do in these assays?
RORgamma inh: inconclusive; MCF10A rereplic: inconclusive; VP16 counter: -28%; ELG1 DNA repair: 3%; SW480 rereplic: inconclusive

What do the screens show for `Cc1cc(/C=C2/C(=N)N3C(c4ccccc4)=CSC3=NC2=O)c(C)n1-c1ccccc1`?
RORgamma inh: inconclusive; MCF10A rereplic: inconclusive; VP16 counter: 13%; ELG1 DNA repair: inconclusive; SW480 rereplic: 0%

How did CC(=O)n1c(Cl)c(NC(=O)CCl)c2ccccc21 do in these assays?
RORgamma inh: -29%; MCF10A rereplic: inconclusive; VP16 counter: 19%; ELG1 DNA repair: 26µM*; SW480 rereplic: inconclusive

Results for CC(C)Cn1c(-c2ccccc2)nc(=S)c2c1CCCC2 ?
RORgamma inh: 20µM*; MCF10A rereplic: -4%; VP16 counter: -16%; ELG1 DNA repair: 2%; SW480 rereplic: 1%

How did COc1ccc(CNC(=O)C23CC4CC(CC(Br)(C4)C2)C3)cc1 do in these assays?
RORgamma inh: -18%; MCF10A rereplic: -32%; VP16 counter: -10%; ELG1 DNA repair: 0%; SW480 rereplic: -79%

What do the screens show for `COc1ccc(C(C)=O)cc1CSc1nnc(Nc2ccccc2)s1`?
RORgamma inh: inconclusive; MCF10A rereplic: 5%; VP16 counter: -16%; ELG1 DNA repair: 15µM*; SW480 rereplic: 1%

Results for CCCCn1c(N)c(N(CC(C)C)C(=O)c2ccc(S(=O)(=O)N3CCCCCC3)cc2)c(=O)[nH]c1=O ?
MCF10A rereplic: 0%; ELG1 DNA repair: inconclusive; SW480 rereplic: 1%

What do the screens show for `Oc1ccc(N2CCN(C(=S)NCCc3ccccc3)CC2)cc1`?
RORgamma inh: -3%; MCF10A rereplic: inconclusive; VP16 counter: -2%; ELG1 DNA repair: -3%; SW480 rereplic: inconclusive

What do the screens show for `O=C(NNC(=S)NC(=O)C12CC3CC(CC(C3)C1)C2)c1ccncc1`?
RORgamma inh: inconclusive; MCF10A rereplic: 17%; VP16 counter: -1%[0.365 µM]; ELG1 DNA repair: 2%; SW480 rereplic: inconclusive

Results for O=C1NC(=S)S/C1=C/c1ccc(N2CCOCC2)o1 ?
RORgamma inh: 1%; MCF10A rereplic: inconclusive; VP16 counter: inconclusive; ELG1 DNA repair: inconclusive; SW480 rereplic: inconclusive

What do the screens show for `CCN(CC)S(=O)(=O)c1ccc(OC(C)C)c(NC(=O)C2=COCCO2)c1`?
MCF10A rereplic: 7%; ELG1 DNA repair: inconclusive; SW480 rereplic: 2%

How did CN1/C(=C\C=Nc2ccc3ccccc3c2)C(C)(C)c2ccccc21 do in these assays?
RORgamma inh: 3.2µM*; VP16 counter: 4.5µM*; ELG1 DNA repair: 13%

What do the screens show for `CCCC(C)NC(=O)COc1ccc(Sc2ccc(OCC(=O)NC(C)CCC)cc2)cc1` (stereo not given)?
RORgamma inh: 3%; MCF10A rereplic: 18%; VP16 counter: -12%; ELG1 DNA repair: -5%; SW480 rereplic: 2%

How did C[C@@H](NC(=O)c1nc[nH]c1C(=O)NCC(=O)OC(C)(C)C)c1ccccc1 do in these assays?
RORgamma inh: 10µM*; MCF10A rereplic: -1%; VP16 counter: inconclusive; ELG1 DNA repair: inconclusive; SW480 rereplic: -6%

How did NNc1nc(Nc2ccccc2)nc(N2CCCCC2)n1 do in these assays?
RORgamma inh: 5µM*; MCF10A rereplic: -2%; VP16 counter: 7.1µM*; ELG1 DNA repair: -18%; SW480 rereplic: 22%

Screening results as filed in PubChem.
